Screening data from PubChem.
SUMO1-SIM PPI: modulators of human SUMO1-mediated protein-protein interactions | 0.33% of 360,000 active | SUMO1 binding to a labelled peptide, TR-FRET, 1 h | P63165 | inhibition, % at 20 µM; in the data active means inhibition above about 37%
Target sequence (P63165 whole entry, looked up): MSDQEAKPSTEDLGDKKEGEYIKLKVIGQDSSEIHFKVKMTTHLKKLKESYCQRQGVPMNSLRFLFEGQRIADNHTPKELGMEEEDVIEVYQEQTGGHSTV
Rin1 Abl inh: blocks binding of human Rin1 to Abl; P00519+Q13671; 0.4% of 360,000 active; TR-FRET Rin1/Abl binding, biochemical; inhibition, % at 7.35 µM; in the data active means inhibition above about 5%, passing the limit was not always enough
Neddyl block: inhibitors of human cullin neddylation; TR-FRET cullin neddylation, biochemical; 0.58% of 360,000 active; inhibition, % at 25 µM; AID 651699; P61081+Q13564; in the data active means inhibition above about 36%
ATG4B inhibitor: blocks human ATG4B protease cleavage of LC3 substrate | ATG4B cleavage of LC3-PLA2, NBD-HPC fluorescence, 1 h | inhibition, % at 8.33 µM | 0.51% of 340,000 active | AID 504462
Target sequence (Q9Y4P1 whole entry, looked up): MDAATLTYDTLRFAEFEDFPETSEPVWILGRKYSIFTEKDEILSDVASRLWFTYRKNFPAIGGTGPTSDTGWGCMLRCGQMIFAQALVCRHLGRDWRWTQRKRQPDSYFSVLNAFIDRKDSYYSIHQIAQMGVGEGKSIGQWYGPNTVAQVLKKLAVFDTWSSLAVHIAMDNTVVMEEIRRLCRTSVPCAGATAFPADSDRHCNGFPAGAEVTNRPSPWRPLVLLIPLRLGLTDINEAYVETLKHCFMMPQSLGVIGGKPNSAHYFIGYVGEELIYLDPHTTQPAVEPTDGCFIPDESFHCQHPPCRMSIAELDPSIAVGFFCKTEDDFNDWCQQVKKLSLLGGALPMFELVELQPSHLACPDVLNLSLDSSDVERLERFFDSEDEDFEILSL
Neddyl inh conf: confirmation of human cullin neddylation inhibitors | shares compounds with Neddyl block | TR-FRET cullin neddylation biochemical assay | calls only at 25 µM | 13% of 1,800 active;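 further: neddylation substrate is the cullin 1 ring ligase complex with SKP2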
Each line names hits and unclear results; the compound was inactive in the other large screens (follow-up assays come after a bar, where shown). The list is not random: actives were taken first. Their share in the collection is about 1.7%. Unless noted, no stated cut-off is given here; in the data, active means inhibition above about 40%; inactive means the rest.

O=C(C[C@H]1CC[C@@H](NC(=O)C2CC2)[C@@H](CO)O1)NCc1ccccc1Cl	none (no result: Rin1 Abl inh, ATG4B inhibitor)
O=C(CSc1nc2ccccc2[nH]1)N1CCN(c2ccccc2)CC1	none
COc1ccc(C2CC(c3ccccc3)Nc3nc(NC(=O)c4ccco4)nn32)cc1 (centres undefined)	Neddyl block 40.0 | Neddyl inh conf inactive
O=C(c1nc2nc(-c3ccc(Cl)cc3)cc(C(F)(F)F)n2n1)N1CCOCC1	Neddyl block 41 | Neddyl inh conf inactive
CNC(=O)c1ccc(Nc2nnc(-c3ccc(C)c(S(=O)(=O)NCC4CCCO4)c3)c3ccccc23)cc1 (centres undefined)	Neddyl block 40 | Neddyl inh conf inactive
CC(=O)c1cccc(NC(=O)Nc2ccccc2)c1	none
C[C@@H]1CN([C@H](C)CO)C(=O)CCCn2nncc2CO[C@@H]1CN(C)S(=O)(=O)c1ccc(-n2cccn2)cc1	none (no result: ATG4B inhibitor)
CSc1nc2sc3c(c2c(=O)[nH]1)CCCC3	none
C[C@H]1CNC(=O)c2c(C(=O)N[C@@H](Cc3c[nH]c4ccccc34)C(=O)OC(C)(C)C)ncn21	none (no result: ATG4B inhibitor)
COc1ccc(S(=O)(=O)Nc2nc3ccccc3nc2NCC2CCCO2)cc1 (centres undefined)	none
Cc1noc(C)c1S(=O)(=O)NC(=O)C1(C)CCN1C(=O)c1ccc(C2CCCCC2)cc1 (centres undefined)	none (no result: ATG4B inhibitor)
CCCn1cnc2c(c1=O)c1nc3ccccc3nc1n2CCc1ccccc1	Neddyl block 44 | Neddyl inh conf inactive
Cc1nc(-c2ccccc2)sc1-c1nc(-c2ccncc2)ncc1S(=O)(=O)c1ccccc1	SUMO1-SIM PPI 47.3
COc1ccc(-c2cc3ccc(OCC(N)=O)cc3oc2=O)cc1OC	Neddyl block 41.7 | Neddyl inh conf inactive
COc1ccc(NC(=O)CNC(=O)C2CCCCC2)cc1	none
O=C1NC(c2ccc3c(c2)OCO3)Nc2ccccc21 (centres undefined)	none (not shown: Neddyl block)
CCOC(=O)c1c(C)oc2c1c(C=NCCO)c(O)c1ccccc12	SUMO1-SIM PPI 45.7
COc1ccc(C(=O)Nc2ccc3c(c2)OCO3)cc1S(=O)(=O)N1CCOCC1	none (no result: ATG4B inhibitor)
O=C(NC(=S)NNC(=O)[C@H]1C[C@@H]1c1ccccc1)c1cccc(F)c1	none
COc1ccc(C=C2CS(=O)(=O)CC(=Cc3ccc(OC)cc3)C2=O)cc1	none (no result: ATG4B inhibitor)
Oc1ccccc1C=NNC(=S)Nc1ccc(F)cc1	Neddyl block 45.0
CCOC(=O)c1c(NC(=O)COC(=O)c2nccnc2N)sc(C(=O)N(C)C)c1C	Neddyl block 44.7 | Neddyl inh conf inactive
O=C1CCC[C@@H]2[C@@H](Cc3ccccc3)[C@H](N3CCN(c4ccccc4)CC3)C[C@@H]3CCN1[C@@H]32	none
CCC12CCCN3CCc4c(n(c5ccccc45)C(O)(C(=O)OC)C1)C32 (centres undefined)	none
COC(=O)C(C(=O)OC)C1C=CCN(C(C)=O)C1 (centres undefined)	none (no result: ATG4B inhibitor)
Cc1cc(=O)oc2cc(OCC(=O)N3CC(=O)Nc4ccccc43)c(Cl)cc12	Neddyl block 40.3 | Neddyl inh conf inactive
Cc1nc2cc(OC3(C)CCN(Cc4ccc(OC(F)(F)F)cc4)C3)ccc2s1 (centres undefined)	none (no result: ATG4B inhibitor)
COc1cc(F)ccc1-c1cc(C(=O)Nc2ccc(NC(C)=O)cc2)[nH]n1	SUMO1-SIM PPI 63.4, Neddyl block 54.4 (no result: ATG4B inhibitor) | Neddyl inh conf active
O=C(Nc1ccn(CCCN2CCN(c3ccccc3)CC2)c(=O)n1)OCc1ccccc1	none (no result: ATG4B inhibitor)
COc1ccc(NC(=O)N2c3ccc(OC)cc3C(C)=CC2(C)C)cc1	Neddyl block 44.8
CCCCNC(=O)[C@@H]1CSC2c3ccc(OC)c(OC)c3C(=O)N21 (some centres undefined)	Neddyl block 42 | Neddyl inh conf inactive
Cc1c(Cc2ccccc2)sc(/N=C/c2c(O)ccc3ccccc23)c1C(N)=O	ATG4B inhibitor 52 (not shown: Neddyl block)
O=C(/C(=N/N=C/c1ccc(O)c(O)c1O)c1ccccc1)c1ccccc1	Rin1 Abl inh 12
COc1ccc(C2c3[nH]c4ccccc4c3CCN2Cc2ccoc2)c(F)c1 (centres undefined)	Neddyl block 41 | Neddyl inh conf inactive
O=S(=O)(Nc1nc2ccccc2nc1NCC1CCCO1)c1ccc(F)cc1 (centres undefined)	none
O=C(COc1ccccc1)Nc1ccc(-c2nnc(-c3ccco3)o2)cc1	Neddyl block 39 | Neddyl inh conf inactive
Cc1ccc(C(=O)N/C(=C\c2cccs2)c2nc3ccccc3[nH]2)cc1	Neddyl block 45
CN(C)c1ccc(/C=N/NC(=O)C2CC2c2ccccc2)cc1 (centres undefined)	Neddyl block 54 | Neddyl inh conf active
COC(=O)c1cccc([N+](=O)[O-])c1CN1CCCC(C(N)=O)C1 (centres undefined)	Neddyl block 42 | Neddyl inh conf inactive
Cc1ccc(N=c2oc3cc(O)ccc3cc2C(N)=O)cc1	Neddyl block 48
C[C@@H]1CN([C@@H](C)CO)C(=O)CCCn2nncc2CO[C@@H]1CN(C)S(=O)(=O)c1ccc(Oc2ccccc2)cc1	none (no result: ATG4B inhibitor)
O=C(O)c1cc(N2CCCCC2)nc2ccccc12	Neddyl block 42 | Neddyl inh conf active
O=C(Cc1ccc(Cl)cc1)NNC(=S)NC(=O)c1cccs1	Neddyl block 53.2 | Neddyl inh conf inactive
CCCc1cc(=O)oc2cc(OCC(=O)Nc3ccccn3)ccc12	none
COc1ccc(Cn2c(=O)[nH]c3cc(C(=O)N4CCN(c5ccc(C(C)=O)cc5)CC4)ccc3c2=O)cc1	SUMO1-SIM PPI 57.0
Cc1[nH]nc2c1C(c1ccc(-c3ccc(Cl)cc3)o1)C(C#N)=C(N)O2 (centres undefined)	SUMO1-SIM PPI 64
CCc1nc(N)nc(N)c1-c1ccc(Cl)c(N=[N+]=[N-])c1	none
COc1ccc(C(C)=O)cc1Cn1c(C)c(C(=O)NC2CC2)sc1=O	none (no result: ATG4B inhibitor)
O=C(N/C(=C/c1cccs1)c1nc2ccccc2[nH]1)c1ccccc1	none
Cc1cccc(C(=O)Nc2ccc(C(=O)N/N=C/c3cccnc3)cc2)c1	none
COc1ccc2cc(/C(C)=N/NC(=O)C3CC3)ccc2c1	Neddyl block 43 | Neddyl inh conf inactive
COC(=O)c1sc(-c2ccccc2)cc1NC(=O)c1ccc(F)cc1	none (not shown: Neddyl block)
COCCCNc1nc2ccccc2nc1NS(=O)(=O)c1ccc(C)c(C)c1	Neddyl block 42
Cc1ccc(-c2c(C#N)c(N)nc3c2CCCCC3)o1	Neddyl block 41
CCCNC(=O)c1cc2c(c(-c3cccc(-c4cc5ccccc5o4)c3)n1)[C@H](CCO)N(C(=O)NC(C)C)C2	none (no result: Rin1 Abl inh, ATG4B inhibitor)
Cc1ccc(S(=O)(=O)c2cc3c(=O)n4ccccc4nc3n(C)c2=N)cc1	Neddyl block 58.0 | Neddyl inh conf inactive
O=C(NN1C(=O)c2ccccc2NC1c1ccccn1)c1ccccc1 (centres undefined)	Neddyl block 39.3
COc1ccc(C(=O)NC(=S)Nc2cccc3ncccc23)cc1[N+](=O)[O-]	SUMO1-SIM PPI 55.8
COCCNC(=O)[C@@H]1CSC2c3ccc(OC)c(OC)c3C(=O)N21 (some centres undefined)	none (not shown: Neddyl block)
